Assay outcomes (PubChem)
POLH inh – DNA polymerase eta (human) inhibition; Q9Y253; recombinant Pol eta, fluorescent DNA replication assay; AID 588591; 390,000 compounds, 1.2% hits; Potency, µM (series often up to 114 µM), without a hit: top-dose activity change, negative = inhibition, actives largely listed as inhibitors; further: on the % scale 0 is the no-effect control and ±100 the full control effect
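Pol eta (10 nM) was preincubated with compounds for 15 min at room temperature, after which fluorescent replication substrate (50 nM final) was added to start the reaction. Fluorescence was read kinetically at 0 and 10 min.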
PGK inhibitor – blocks T. brucei phosphoglycerate kinase; P07378; PGK/GAPDH coupled, Kinase-Glo luminescence, 60 min; Potency, µM (doses to about 57.5 µM), without a hit: at the top dose activity change, negative = inhibition, actives largely listed as inhibitors; 380,000 compounds, 0.043% hits; AID 602233; further: on the % scale 0 is the no-effect control and ±100 the full control effect; nearly all actives have a fitted effect of over 60% in size
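Luminescent ATP detection (Kinase-Glo Plus) follows a 60-minute room-temperature incubation, with wells lacking PGK as controls. Buffer: 100 mM TEA (pH 7.6), 5 mM MgCl2, 0.01% Tween-20. Coupling enzyme GAPDH (100 nM final) supplies unstable 1,3-BPG in-well.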
FEN1 inh – inhibitors of human flap endonuclease 1. Recombinant FEN1 flap cleavage, fluorescence, 15 min. Potency, µM (highest dose often 114 µM), for the others: top-dose activity change, negative = inhibition, hits mostly inhibitors. 390,000 compounds, 0.35% hits. AID 588795; further: on the % scale 0 is the no-effect control and ±100 the full control effect; nearly all actives have a fitted effect of over 65% in size
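Read-out was taken twice, immediately and after 15 min, following addition of 50 nM substrate to 10 nM FEN1 that had sat with test compound for 15 min at room temperature. Curves came from a four-parameter Hill model.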
POLB inh – blocks human DNA polymerase beta activity; 340,000 compounds, 1.3% hits; Potency, µM (top dose mostly 114 µM), without a hit: at the highest dose activity change, negative = inhibition, actives largely listed as inhibitors; Pol beta primer extension/strand displacement, fluorescence kinetic; further: on the % scale 0 is the no-effect control and ±100 the full control effect
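Pol beta (10 nM) and compounds were preincubated 15 min at room temperature, then 50 nM substrate (final) started primer extension/strand displacement. Reads were taken at 0 and 10 min; concentration-response data were fitted to a four-parameter Hill equation.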
POLI inh – blocks human DNA polymerase iota activity; Potency, µM (doses to about 115 µM), inactives show top-dose activity, negative = inhibition, usual class: inhibitors; 390,000 compounds, 1% hits; Pol iota fluorescent replication assay, 10 min
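Pol iota at 10 nM preincubated 15 min with compounds at room temperature; reaction started with fluorescent substrate, 50 nM final. Fluorescence read kinetically at 0 and 10 min; buffer-only wells as negative control.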
Pol kappa inh – inhibitors of human DNA polymerase kappa. 400,000 compounds, 0.53% hits. Potency, µM (highest dose often 107 µM), without a hit: top-dose activity, negative = inhibition, most hits filed as inhibitors. Q9UBT6. purified Pol kappa, fluorescent DNA synthesis assay, 10 min; further: on the % scale 0 is the no-effect control and ±100 the full control effect
Target sequence (Q9UBT6 whole entry, looked up): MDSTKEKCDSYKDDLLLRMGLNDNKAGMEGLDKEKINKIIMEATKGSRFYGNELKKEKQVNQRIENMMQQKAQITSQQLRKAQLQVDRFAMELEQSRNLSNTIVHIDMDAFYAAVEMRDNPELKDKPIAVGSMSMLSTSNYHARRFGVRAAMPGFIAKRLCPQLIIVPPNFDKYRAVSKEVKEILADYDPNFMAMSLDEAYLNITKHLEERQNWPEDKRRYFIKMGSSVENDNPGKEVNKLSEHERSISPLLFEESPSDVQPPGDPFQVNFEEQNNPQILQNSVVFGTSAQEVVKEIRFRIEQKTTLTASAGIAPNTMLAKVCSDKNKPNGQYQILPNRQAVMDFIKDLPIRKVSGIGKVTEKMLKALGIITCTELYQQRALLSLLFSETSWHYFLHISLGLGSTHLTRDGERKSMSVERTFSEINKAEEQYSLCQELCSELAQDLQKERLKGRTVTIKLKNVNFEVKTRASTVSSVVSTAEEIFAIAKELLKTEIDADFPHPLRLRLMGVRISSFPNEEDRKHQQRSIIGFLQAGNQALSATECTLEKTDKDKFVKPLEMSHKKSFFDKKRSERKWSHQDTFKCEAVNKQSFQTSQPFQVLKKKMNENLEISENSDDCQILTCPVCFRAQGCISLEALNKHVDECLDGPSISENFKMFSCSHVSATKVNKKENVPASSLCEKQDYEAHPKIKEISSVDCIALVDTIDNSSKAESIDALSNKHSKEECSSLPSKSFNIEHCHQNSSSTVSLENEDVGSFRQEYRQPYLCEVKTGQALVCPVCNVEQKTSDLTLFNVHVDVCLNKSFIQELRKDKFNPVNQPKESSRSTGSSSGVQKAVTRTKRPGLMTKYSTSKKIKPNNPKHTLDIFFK
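10 nM Pol kappa preincubated 15 min at room temperature with compounds, then reaction started with substrate at 50 nM final. Fluorescence read kinetically at 0 and 10 min; buffer-only wells served as negative control.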
The depositor's hits bear a star; i = inactive; ? = inconclusive; / = no result shown; [ ] = remark or other dose. Shown are actives, neighbours in structure and some others; about 2.4% of the full set was active somewhere. The call rests on the fitted dose curve; in most records, active means well fitted curve in the direction sought with a large enough effect; inconclusive means small, poorly fitted or top-dose-only effect, or another doubt; inactive means no such curve, though single readings can be large; an effect the other way counts as inactive or inconclusive. Potency means the concentration at half of the fitted maximal effect.

SMILES | POLH inh | PGK inhibitor | FEN1 inh | POLB inh | POLI inh | Pol kappa inh
COc1ccc(C(=O)Nc2cc(-c3nc4ccccc4s3)ccc2OC)cc1 | -17% | -5% | -12% | 29% | 3% | -5%
COc1cc(-c2c(-c3ccc4c(c3)OCO4)noc2-c2ccsc2)cc(OC)c1OC | / | / | 14% | / | 10% | 7%
CC(C)(C)C(=O)CSc1n[nH]c(-c2ccccc2)n1 | / | / | ? | / | -16% | -10%
COc1ccccc1NS(=O)(=O)c1cccc(-n2c(O)c(C=Nc3ccccc3C(=O)O)c3ccccc3c2=O)c1 | 20µM* | -9% | 79µM* | 56µM* | ? | -42%
O=c1cc(CCl)nc2sc3ccccc3n12 | 50µM* | -8% | -1% | ? | 35µM* | ?
CCC1CCCCN1C(=O)CSc1nc2ncccc2[nH]1 (configuration not stated) | -12% | -8% | ? | 45% | ? | 25µM*
CCCC[n+]1ccn(-c2nc3ccccc3nc2[N-]S(=O)(=O)c2cccs2)c1 | -7% | 12% | 0% | 18µM* | 47% | -15%
O=C(O)CNS(=O)(=O)c1ccc2c3c(cccc13)C(=O)N2 | 32µM* | -14% | ? | 9% | ? | ?
Cc1c(CCC(=O)O)c(=O)oc2cc(OCc3ccccc3Br)ccc12 | -14% | / | -31% | 50µM* | -25% | -19%
Cc1ccc(NC(=O)C2CCCN2C(=O)OCc2ccccc2)cc1F (configuration not stated) | -9% | 3% | -24% | 30% | ? | 79µM*
CN(CC(=O)Nc1cccc(F)c1)C(=O)CCSc1ccc(F)cc1 | -23% | -9% | 6% | / | 6% | 1%
CC1=NN(c2nc(N)nc(/C(C#N)=C/c3ccc([N+](=O)[O-])o3)n2)C(C)(C)C1 | 18µM* | -22% | 9% | / | ? | -29%
CN(C)/[N+]([O-])=N/Oc1ccc([N+](=O)[O-])cn1 | / | / | 2% | / | 31% | 7%
O=C(O)c1cc(N(Cc2ccccc2O)Cc2cc(O)ccc2O)ccc1O | / | / | / | / | / | 11µM*
Cc1ccc(CNC(=O)CNS(=O)(=O)c2cccs2)cc1 | -6% | 1% | 19% | 1% | -1% | -11%[60.1 µM]
COc1cc(Cl)c(NC2=CC(=O)C(=O)c3ccccc32)c(OC)c1 | 56µM* | -11% | -29% | / | ? | -1%
Cc1nnc(SCC(=O)NCc2ccccc2F)c2nn(-c3ccc(Cl)cc3)c(C)c12 | ? | i | -7% | ? | 71µM* | -1%[60.1 µM]
O=C(CCc1nc2sc3c(c2c(=O)[nH]1)CCCC3)Nc1cccc(Cl)c1 | 13µM* | -3% | -6% | / | 79µM* | -32%
CCN1/C(=C/C=C/C=C/C=C/c2sc3ccccc3[n+]2CC)Sc2ccccc21 | -16% | -8% | -17% | -10% | ? | -2%[60.1 µM]
COc1cccc(-n2c(SCC(=O)N3CCc4ccccc43)nnc2-c2c[nH]c3ccccc23)c1 | -4% | 0% | -13% | 0% | -1% | -3%
Cc1cccc2c(C(O)c3c[nH]c4c(C)cccc34)c[nH]c12 | / | / | 1% | / | -19% | -33%
C=CCn1c(Sc2ncc([N+](=O)[O-])s2)n[nH]c1=O | -7% | -6% | -2% | -1% | 10µM* | -7%
Cc1cc(NC(=O)CN2CCc3ccccc3C2)nc2c1c(=O)oc1ccccc12 | -2% | -3% | -23% | -1% | 50% | -21%
Cc1cc2oc3ccc(NCCCN4CCOCC4)cc3c(=O)c2cc1C | -6% | 1% | -23% | / | 4% | -1%
CO/N=C(/C(=O)N[C@@H]1C(=O)N2C(C(=O)O)=C(CSc3nc(C)c(CC(=O)O)s3)CS[C@H]12)c1csc(N)n1 | / | / | / | / | / | -3%[19.4 µM]
SMILES | POLH inh | PGK inhibitor | FEN1 inh | POLB inh | POLI inh | Pol kappa inh
N#Cc1c(-c2ccccc2)nc(SCc2ccc(Cl)cc2)[nH]c1=O | 79µM* | -12% | -22% | ? | ? | -2%
CCc1cccc(NC(=O)Cn2nc3c4cc(F)ccc4n(Cc4cccc(C)c4)cc-3c2=O)c1 | -2% | 9% | 20% | 1% | 0% | -10%
CCOC(=O)N1CCN(Cc2nc3cc(NC(=O)c4ccc(F)cc4)ccc3n2C(C)C)CC1 | 8% | 6% | -7% | 25% | 6% | -15%
Cc1ccc(NS(=O)(=O)c2cccc3nsnc23)cc1 | -11% | -6% | -8% | 3% | 31% | 1%
CSc1ccc(C2C(C#N)=C(N)Oc3cc4c(cc32)OCO4)cc1 (configuration not stated) | -4% | -9% | -17% | 6% | -21% | 89µM*
CCOC(=O)c1ccccc1S(=O)(=O)N1CCN(c2nc(-c3cccs3)nc3ccccc23)CC1 | / | / | -14% | / | -2% | -5%
COc1ccccc1CNc1ncnc2ccc(-c3cccc(C#N)c3)cc12 | / | / | / | / | / | 6%[60.1 µM]
CCOc1ccc2ccccc2c1/C=N/NC(=O)c1ccncc1 | -4% | -4% | -25% | 20µM* | 6% | -11%
C/C(=N\NC(=O)c1cc(O)ccc1O)c1cccc(NC(=O)c2ccc(Cl)cc2)c1 | 22µM* | -6% | ? | 45µM* | 20µM* | 50µM*
CCOC(=O)/C(=C/C=C1\Sc2cc(C)c(C)cc2N1CC)C(C)=O | -23% | 4% | ? | 0% | 8% | -25%
CC(C)OC(=O)CC(=O)c1sc2nc3c(cc2c1N)CN(C)CC3 | ? | -4% | ? | 40µM* | 11µM* | ?
Cc1cccc(N2C(=O)/C(=C\c3ccc(C(=O)O)cc3)c3ccccc3C2=O)c1 | 45µM* | -4% | -1% | -7% | 46% | -19%
Cc1cc(C)cc(NC(=O)CCc2nc3sc4c(c3c(=O)[nH]2)CCCC4)c1 | 20µM* | -10% | 9% | / | 45µM* | ?
COc1ccc(NC(=O)CN(c2ccc([N+](=O)[O-])cc2)S(=O)(=O)c2ccccc2)cc1 | -17% | i | 10% | 0.11µM* | 5% | -5%
COc1ccccc1OC(C)C(=O)Nc1ccc(-c2nc3ccccc3s2)cc1 (configuration not stated) | -18% | 0% | -1% | -10% | 26% | 1%
